ugtP null kill: growth inhibition of S. aureus ugtP deletion strain | S. aureus RN4220 ugtP deletion, OD600 growth, 16 h | growth inhibition, % (test concentration not listed) | hit rate 0.54% among 330,000 | AID 1259309; in the data active = growth inhibition above about 68%;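 also: plate controls were untreated wells for no effect and antibiotic for full effect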
Mtb hypoxia inh: Mtb hypoxia fluorescent reporter inhibition; AID 1159583; fluorescence inhibition, % (no concentration beside the values); M. tuberculosis hypoxia-regulated fluorescent reporter, fluorescence; hit rate 0.1% among 300,000; in the data active = fluorescence inhibition mostly above about 23%, no sharp cut-off; inactive = mostly below about 17%
Sa RN4220 lethal: S. aureus RN4220 growth inhibition. AID 1259311. inhibition, % (no concentration beside the values). hit rate 0.33% among 330,000. OD600, 16 h; in the data active = inhibition above about 85%;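 also: plate controls were untreated cells for no effect and reference antibiotic for full effect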
Active calls of the source: *; · = no result shown; ! = not confirmed by another sample. The list is not random: actives were taken first. Their share in the collection is about 0.68%.

SMILES	ugtP null kill	Mtb hypoxia inh	Sa RN4220 lethal
COc1ccc(OC)c(/C=C2\SC(=S)N(NS(=O)(=O)c3ccc(C)cc3)C2=O)c1	-31.5	4.9	19.3
O=c1nc2scc(-c3ccccc3)n2c2ccccc12	91.3*	0.8	-5.6
CC(=NNC(=O)CSCc1ccccc1Cl)c1cccc(NC(=O)c2ccccc2)c1	-6.3	1.6	-7.1
N=C1SCC(=O)N1c1ncc(Cc2cccc(Cl)c2)s1	98.2*	16.4	96.8*
CCOC(=O)[C@@H]1[C@H]2COc3ccccc3[C@@H]2N2C(=O)N(c3ccc(C)cc3)C(=O)[C@]12C	1.2	0.7	2.6
CC(=O)NC(=S)Nc1ccc(-c2nc3ccc(C)cc3s2)cc1	-6.9	·	-4.9
CCn1nc(C)cc1-c1nnc(SCC(=O)Nc2ccccc2)n1CCCOC	-0.6	2.0	-1.0
CCN1C(=O)C2C(c3ccc(-c4ccc(OC)cc4)cc3)N3CCC[C@@]3(C(=O)OC)C2C1=O (stereo not given in full)	33.7	8.6	11.1
CCOC(=O)N1CCC(NC(=O)c2ccc(CS(=O)(=O)c3c(Cl)cccc3Cl)o2)CC1	-9.6	·	2.9
COc1ccccc1CON=Cc1cccn1-c1nccc(N(C)C)c1C#N	8.4	·	1.9
CC=C(C)C(=O)OC1c2c(ccc3ccc(=O)oc23)OC1C(C)(C)OC(=O)C(C)=CC (stereo not given)	96.7*	17.9	-4.2
COc1ccc(CN(C)C(=O)c2cccc(S(=O)(=O)N3CCCc4ccccc43)c2)c(OC)c1OC	0.8	27.7*	5.7
CCOC1OC(C(=O)N2CCN(C)CC2)=CC(c2csc3ccccc23)C1CCCO (stereo not given)	-7.2	8.5	2.5
Cn1cnc([N+](=O)[O-])c1Oc1cccc2ccccc12	-3.3	6.0	8.9
CCOc1ccc(/C=C2\SC(=S)NC2=O)cc1OC	87.6*	5.9	79.1
CCOC(=O)/C(C#N)=C/C=C1\C=Cc2ccccc2N1CC	1.6	43.1*	9.6
COc1ccc(S(=O)(=O)N(C)CC2Oc3ccc(NC(=O)Nc4ccc5c(c4)OCO5)cc3C(=O)N(C(C)CO)CC2C)cc1 (stereo not given)	3.7	10.3	2.9
Cc1ccc2c(c1)S/C(=C\c1cccc[n+]1C)N2CCO	-0.1	10.4	0.6
COc1ccc(C2CC(=O)C=C(c3ccccc3)C2)cc1OC (stereo not given)	5.3	2.7	7.4
CCN1/C(=C\c2ccc3cc(C)ccc3[n+]2CC)Sc2cc(C)c(C)cc21	100.4*	·	100.0*
CC1CN(C(C)CO)C(=O)c2cccc(NS(=O)(=O)c3ccc(Cl)cc3)c2OC1CN(C)CC1CCCCC1 (stereo not given)	3.7	19.3	2.2
CCOc1ccc2oc(C(=O)OCC(=O)NC3CCCCC3)c(C)c2c1	10.8	31.6*	-0.6
c1ccc2nc(N3CCCC3)c(N3CCCC3)nc2c1	12.8	·	-0.5
Cc1ccsc1C=NNC(=O)c1ccc(-n2cccc2)cc1	-3.8	-5.6	1.7
Cc1ccc(-c2nnc(SCC#CCOC(=O)c3cccs3)o2)cc1	6.9	16.4	10.9
SMILES	ugtP null kill	Mtb hypoxia inh	Sa RN4220 lethal
Clc1ccc(SCCCCn2ccnc2)cc1	-5.4	·	-8.7
C#CCOCCOCCOCCNc1nc(N2CCN(C(=O)C(CCC(=O)O)n3cc(C(N)C(C)CC)nn3)CC2)nc(N2CCN(C(=O)C(C(C)CC)n3cc(C(N)CO)nn3)CC2)n1 (stereo not given)	4.3	-2.7	8.5
COc1ccc2nc(N3CCC(O)CC3)c(C#N)cc2c1	9.9	·	0.7
C#CCNC(=O)C1=CC(C(C)(C)C)CC(OCc2ccc(CO)cc2)O1 (stereo not given)	-6.0	10.5	7.2
Fc1cccc(CCN2C(=S)NCC2CC2CCCCC2)c1 (stereo not given)	1.7	0.0	0.4
CC(=N/N=C1/NC(=O)CC(C(=O)O)S1)c1cccs1 (stereo not given)	1.4	2.7	2.9
CCOc1ccc(/C=C2\SC(=S)N(NS(=O)(=O)c3ccc(C)cc3)C2=O)cc1OC	84.9	3.8	85.7*
Cc1ccc(Nc2c(-c3ccccn3)nc3cc(C)ccn23)cc1	100.3*	22.6	100.4*
CC/C(=C\C=C\[C@@H]1C=C[C@@H]2CCC[C@H]2[C@@H]1C(=O)c1ccc[nH]1)[C@@H]1O[C@@H]([C@@H](C)C(=O)O)CC[C@@H]1C	98.5*	10.3	99.6*
COc1ccc(C=NNC(=O)c2ccn[nH]2)cc1Cn1cc([N+](=O)[O-])cn1	3.9	3.6	2.7
O=C(NCc1ccccn1)C1CC1C(NP(=O)(c1ccccc1)c1ccccc1)c1ccccc1 (stereo not given)	2.5	-1.7	2.6
Cc1[nH][nH]c(=O)c1C(c1c(C)[nH][nH]c1=O)c1cn(Cc2cccc3ccccc23)c2ccccc12	94.4*	·	50.3
Cc1ccc(C(=O)NN=Cc2ccc([N+](=O)[O-])o2)cn1	69.1	8.9	55.7
Cc1cc(O)c(C(C)C)cc1N=Cc1ccccc1[N+](=O)[O-]	-8.7	20.1	1.9
Cc1cccc(Cc2cnc(N3C(=N)SC(c4ccccc4)C3=O)s2)c1 (stereo not given)	-8.0	5.2	32.5
O=C(Nn1c(COc2ccccc2)nc2ccccc2c1=O)C(Cl)(Cl)Cl	100.0*	11.6	99.5*
N#Cc1ccc(NCC(=O)N2CCN(S(=O)(=O)c3ccccc3)CC2)cc1	0.7	42.6*	1.6
COc1ccc(-c2nc3ccccn3c2NC2CCCCC2)cc1SC1CCCCC1	99.7*	14.9	83.6
O=C1Nc2ccccc2Oc2cc([N+](=O)[O-])cc(Oc3ccccc3)c21	86.4	3.9	93.5*
CCCc1ccc(Oc2cc(C)nc(N3CCOCC3)n2)cc1	39.6	3.2	4.1
CCC(C)N=Cc1c(Nc2ccccc2)nc2c(C)cccn2c1=O (stereo not given)	13.4	50.7*	6.0
Cc1ccc(C(=O)OCC(=O)N2CCC(c3ccccc3)=N2)c(C)c1	0.1	-7.6	3.6
COc1cc(-c2nc3ccccn3c2NCc2ccccc2)ccc1SC1CCCCC1	-18.6	2.6	3.1
COc1ccc(CN(C)C(=O)c2cccc(S(=O)(=O)N3CCN(c4ccccc4)CC3)c2)c(OC)c1OC	0.2	0.3	2.2
COc1ccccc1C(=O)Nc1nnc(-c2ccccc2)s1	-23.2	-3.7	0.4
SMILES	ugtP null kill	Mtb hypoxia inh	Sa RN4220 lethal
Cc1ccc(Cl)cc1NC(=O)C1CCCN(S(C)(=O)=O)C1 (stereo not given)	1.6	-0.4	2.0
CCOc1ccc(NC(=S)NNc2ccnc3cc(Cl)ccc23)cc1	-0.6	4.1	-0.3
COc1ccc(O)c(C=NNC(=S)Nc2cccnc2)c1	9.8	11.6	2.5
C/C=C(/C)C(=O)O[C@@H]1c2c(ccc3ccc(=O)oc23)OC(C)(C)[C@@H]1OC(=O)/C(C)=C\C	-7.1	-2.4	30.1
CC(C)(C)c1ccc(C2CC2C(=O)NN=Cc2cc3ccccc3nc2Cl)cc1 (stereo not given)	10.0	-4.1	-2.3
CCn1cc(C(=O)O)c(=O)c2cc(F)c(N3CCN(C(=S)NC(=O)c4ccccc4)CC3)cc21	98.7*	12.0	98.8*
CCOc1ccc2oc(C(=O)OCC(=O)N3C(C)CCCC3C)c(C)c2c1 (stereo not given)	3.9	25.3*	5.7
N=C1SCC(=O)N1c1ncc(Cc2ccccc2Cl)s1	88.6	16.6	92.6*

Screens: PubChem BioAssay, ICCB-Longwood Screening Facility, Harvard Medical School
